Test results as given in the supplement of paper PMC8371130.
Counter-ions that a name gives are not always drawn.

System: HL-1
Assay: relative cell viability (CellTiter-Glo) vs DMSO control (% of DMSO control); higher = more viable cells
Procedure, shortened: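 Cell viability, normalised to vehicle-treated control cells, was read by CellTiter-Glo luminescence. For this, HL-1 mouse atrial cardiomyocytes were plated at 1000 cells per well in 384-well plates alongside compounds at 40, 200, 1000 or 5000 nM in 0.01% DMSO. After a day, plates either spent 48 h in a hypoxic workstation at 1% O2 and then 24 h reoxygenating in a normal incubator, or remained in normoxia for the same period.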

[1] = oxygen condition: hypoxia 48 h (1% O2) + reoxygenation 24 h, 40 nM
[2] = oxygen condition: hypoxia 48 h (1% O2) + reoxygenation 24 h, 200 nM
[3] = oxygen condition: hypoxia 48 h (1% O2) + reoxygenation 24 h, 1000 nM
[4] = oxygen condition: hypoxia 48 h (1% O2) + reoxygenation 24 h, 5000 nM
[5] = oxygen condition: normoxia 72 h, 40 nM
[6] = oxygen condition: normoxia 72 h, 200 nM
[7] = oxygen condition: normoxia 72 h, 1000 nM
[8] = oxygen condition: normoxia 72 h, 5000 nM

| SMILES | relative cell viability [1] | relative cell viability [2] | relative cell viability [3] | relative cell viability [4] | relative cell viability [5] | relative cell viability [6] | relative cell viability [7] | relative cell viability [8] |
| --- | --- | --- | --- | --- | --- | --- | --- | --- |
| O=C(NCCN1CCOCC1)c1ccc(Cl)cc1 [Moclobemide] | 113 | 111 | 102 | 120 | 108 | 100 | 119 | 121 |
| C[C@@H]1CCN(C(=O)CC#N)C[C@@H]1N(C)c1ncnc2[nH]ccc12 [Tofacitinib citrate] | 97 | 104 | 100 | 107 | 106 | 102 | 98.7 | 103 |
| O=C(CCCCCCC(=O)Nc1ccccc1)NO [Vorinostat] | 101 | 105 | 85 | 27.2 | 103 | 101 | 90.1 | 14.6 |
| COC(=O)C1=C(C)NC(C)=C(C(=O)OCCN(C)Cc2ccccc2)C1c1cccc([N+](=O)[O-])c1 (stereo not given) [Nicardipine HCl] | 107 | 111 | 112 | 114 | 107 | 106 | 105 | 122 |
| COC(c1ccccc1)(c1ccccc1)[C@H](Oc1nc(C)cc(C)n1)C(=O)O [Ambrisentan] | 105 | 97.3 | 109 | 105 | 95.1 | 94 | 102 | 99.8 |
| Oc1ncnc2[nH]ncc12 [Allopurinol] | 114 | 108 | 106 | 109 | 105 | 103 | 106 | 110 |
| CC1(C)S[C@@H]2[C@H](NC(=O)[C@H](N)c3ccc(O)cc3)C(=O)N2[C@H]1C(=O)O [Amoxicillin] | 104 | 103 | 111 | 114 | 104 | 100 | 106 | 108 |
| CNCC(O)c1ccc(O)c(O)c1 (racemic) [DL-Adrenaline] | 100 | 97.8 | 67.7 | 15.5 | 107 | 93.8 | 63.6 | 11.8 |
| CCCCC(=O)N(Cc1ccc(-c2ccccc2-c2nnn[nH]2)cc1)[C@H](C(=O)O)C(C)C [Valsartan] | 104 | 97.5 | 80.6 | 51.6 | 98.1 | 95.6 | 93.8 | 45.1 |
| Nc1ccc(C(=O)O)c(O)c1 [Aminosalicylate sodium] | 95.2 | 102 | 102 | 108 | 105 | 105 | 114 | 108 |
| COc1ccccc1OCCNCC(O)COc1cccc2[nH]c3ccccc3c12 (stereo not given) [Carvedilol] | 93.5 | 110 | 107 | 108 | 104 | 105 | 107 | 107 |
| N#C[C@@H]1CCCN1C(=O)CNC12CC3CC(CC(O)(C3)C1)C2 [Vildagliptin] | 63.4 | 104 | 114 | 117 | 103 | 95.7 | 99 | 119 |
| CCCCc1nc(Cl)c(CO)n1Cc1ccc(-c2ccccc2-c2nnn[nH]2)cc1 [Losartan potassium] | 111 | 107 | 114 | 108 | 103 | 108 | 108 | 110 |
| CCC(=O)O[C@@H](O[P@](=O)(CCCCc1ccccc1)CC(=O)N1C[C@H](C2CCCCC2)C[C@H]1C(=O)O)C(C)C [Fosinopril sodium] | 106 | 99.9 | 101 | 108 | 101 | 103 | 106 | 111 |
| CN(C)CCc1c[nH]c2ccc(C[C@H]3COC(=O)N3)cc12 [Zolmitriptan] | 105 | 104 | 104 | 110 | 108 | 104 | 102 | 102 |
| Fc1ccc(C(c2ccc(F)cc2)N2CCN(C/C=C/c3ccccc3)CC2)cc1 [Flunarizine 2HCl] | 93.6 | 100 | 98.7 | 117 | 107 | 99.7 | 109 | 114 |
| COCCCOc1cc(C[C@@H](C[C@H](N)[C@@H](O)C[C@H](C(=O)NCC(C)(C)C(N)=O)C(C)C)C(C)C)ccc1OC [Aliskiren hemifumarate] | 94.1 | 97.2 | 92.3 | 107 | 95.9 | 102 | 101 | 107 |
| COc1cc(OC)c(C(=O)CCCN2CCCC2)c(OC)c1 [Buflomedil HCl] | 101 | 99.7 | 100 | 114 | 108 | 103 | 105 | 114 |

| SMILES | relative cell viability [1] | relative cell viability [2] | relative cell viability [3] | relative cell viability [4] | relative cell viability [5] | relative cell viability [6] | relative cell viability [7] | relative cell viability [8] |
| --- | --- | --- | --- | --- | --- | --- | --- | --- |
| Nc1cc(N2CCCCC2)nc(N)[n+]1[O-] [Minoxidil] | 108 | 106 | 118 | 113 | 114 | 109 | 112 | 111 |
| C=C(c1ccc(C(=O)O)cc1)c1cc2c(cc1C)C(C)(C)CCC2(C)C [Bexarotene] | 103 | 102 | 109 | 107 | 106 | 107 | 107 | 95.4 |
| NC12CC3CC(CC(C3)C1)C2 [Amantadine hydrochloride] | 107 | 110 | 93.3 | 32.7 | 102 | 101 | 101 | 84.9 |
| C=CC[C@@H]1/C=C(\C)C[C@H](C)C[C@H](OC)[C@H]2O[C@@](O)(C(=O)C(=O)N3CCCC[C@H]3C(=O)O[C@H](/C(C)=C/[C@@H]3CC[C@@H](O)[C@H](OC)C3)[C@H](C)[C@@H](O)CC1=O)[C@H](C)C[C@@H]2OC | 102 | 105 | 102 | 101 | 109 | 106 | 106 | 105 |
| COc1ccc(C[C@@H]2c3cc(OC)c(OC)cc3CC[N@+]2(C)CCC(=O)OCCCCCOC(=O)CC[N@@+]2(C)CCc3cc(OC)c(OC)cc3[C@H]2Cc2ccc(OC)c(OC)c2)cc1OC [Cisatracurium besylate] | 108 | 100 | 107 | 109 | 105 | 103 | 109 | 128 |
| CC[C@H](C)C(=O)O[C@H]1C[C@H](O)C=C2C=C[C@H](C)[C@H](CC[C@@H](O)C[C@@H](O)CC(=O)O)[C@H]21 [Pravastatin sodium] | 99.1 | 94.4 | 84.7 | 19.8 | 96.8 | 95.9 | 70.7 | 6.81 |
| COc1ccccc1N1CCN(CC(O)COc2cccc3ccccc23)CC1 (stereo not given) [Naftopidil] | 103 | 101 | 104 | 101 | 102 | 100 | 102 | 103 |
| CCCC(=O)Nc1ccc(OCC(O)CNC(C)C)c(C(C)=O)c1 (stereo not given) [Acebutolol HCl] | 102 | 108 | 107 | 114 | 104 | 107 | 106 | 116 |
| CCOc1ccc2nc(S(N)(=O)=O)sc2c1 [Ethoxzolamide] | 100 | 101 | 96.7 | 105 | 102 | 98.8 | 102 | 108 |
| CCCc1ncc(C[n+]2ccccc2C)c(N)n1 [Amprolium HCl] | 104 | 104 | 108 | 110 | 97.4 | 104 | 110 | 100 |
| CCN1CCC[C@H]1CNC(=O)c1cc(S(N)(=O)=O)ccc1OC [Levosulpiride] | 98 | 107 | 105 | 116 | 107 | 108 | 108 | 116 |
| O=C(O)[C@H](CC(=O)N1C[C@H]2CCCC[C@H]2C1)Cc1ccccc1 [Mitiglinide calcium] | 108 | 101 | 99.7 | 108 | 101 | 102 | 104 | 110 |
| CCCC1O[C@@H]2C[C@H]3[C@@H]4CCC5=CC(=O)C=C[C@]5(C)[C@H]4[C@@H](O)C[C@]3(C)[C@]2(C(=O)CO)O1 (stereo not given in full) [Budesonide] | 95.2 | 102 | 91.2 | 96.5 | 90.9 | 83.5 | 95.6 | 96.4 |
| C=CC(=O)N1CCC[C@@H](n2nc(-c3ccc(Oc4ccccc4)cc3)c3c(N)ncnc32)C1 | 98.9 | 96.6 | 101 | 102 | 101 | 90.2 | 90.5 | 102 |
| CC[C@]1(O)C[C@H]2CN(CCc3c([nH]c4ccccc34)[C@@](C(=O)OC)(c3cc4c(cc3OC)N(C=O)[C@H]3[C@@](O)(C(=O)OC)[C@H](OC(C)=O)[C@]5(CC)C=CCN6CC[C@]43[C@@H]65)C2)C1 [Vincristine] | 38.3 | 40.4 | 44.4 | 42 | 32.5 | 29.1 | 32.3 | 41.1 |
| C=CCNC(N)=S [Allylthiourea] | 118 | 102 | 115 | 122 | 106 | 100 | 109 | 124 |
| Nc1nc2[nH]cnc2c(=S)[nH]1 [Thioguanine] | 97.1 | 79.2 | 65.6 | 24.5 | 82.9 | 75.5 | 64 | 22.5 |
